From PubChem BioAssay (NCI)
Where “and” joins values, the source holds several entries; their conditions need not be identical. Equal entries are not always repeated. About 79,000 compounds went through this panel and 15% of them were active in at least one assay; those are over-represented in the sample as a whole. A number with no mark means an inactive call. Calls of active or inactive are those of the source. Rule as the data show it: active = growth inhibition above about 70%; inactive = the rest.

Legend:
[1] = NCI Yeast Anticancer Drug Screen. Data for the rad50 strain (AID 155);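 also: 0% = growth of vehicle-only cultures of the same strain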; conditions: S. cerevisiae rad50 strain growth inhibition, hits give high values
Summary of the method: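 Readout: growth inhibition relative to vehicle-treated cultures. Compound exposure was carried out in a genetically defined yeast strain deficient in DNA damage repair.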

[2] = NCI Yeast Anticancer Drug Screen. Data for the mec2-1 strain (AID 157); conditions: S. cerevisiae mec2-1 strain, hits give high values
Summary of the method: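 Cells of the genetically defined mec2-1 yeast strain are incubated with test compound. Inhibition of growth is calculated against vehicle-treated controls.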

[3] = NCI Yeast Anticancer Drug Screen. Data for the sgs1 mgt1 strain (AID 161);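 also: 0% = growth of cultures given vehicle only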; conditions: S. cerevisiae sgs1 mgt1 strain, hits give high values
Summary of the method: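 Test agents were incubated with a DNA-repair-mutant yeast strain. Growth was then read and compared against vehicle-treated controls.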

[4] = NCI Yeast Anticancer Drug Screen. Data for the cln2 rad14 strain (AID 165);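 also: 0% = growth equal to vehicle treated cultures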; conditions: S. cerevisiae cln2 rad14 strain, hits give high values
Summary of the method: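 The screen exposed genetically defined yeast (cln2 rad14) to test compounds and scored growth inhibition relative to vehicle-treated controls.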

[5] = NCI Yeast Anticancer Drug Screen. Data for the bub3 strain (AID 167); conditions: S. cerevisiae bub3 mutant strain, hits give high values
Summary of the method: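 Readout: yeast growth inhibition, expressed relative to vehicle-only wells. The test organism is a mutant strain from a panel with lesions in DNA repair or checkpoint genes.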

[6] = NCI Yeast Anticancer Drug Screen. Data for the mlh1 rad18 strain (AID 175); conditions: S. cerevisiae mlh1 rad18 strain growth inhibition, hits give high values
Summary of the method: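 Compound-treated yeast growth, normalised to vehicle controls. Strain bears defined DNA repair mutations.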

[7] = at 5.0 µM (retest, dose inferred, filed as 0.5)
[8] = at 50.0 µM (retest, dose inferred, filed as 5.0)

Row | SMILES | growth inhibition [1, 7] | growth inhibition [1, 8] | growth inhibition ([1]; at 50.0 µM) | growth inhibition [2, 7] | growth inhibition [2, 8] | growth inhibition ([2]; at 50.0 µM) | growth inhibition [3, 7] | growth inhibition [3, 8] | growth inhibition ([3]; at 50.0 µM) | growth inhibition [4, 7] | growth inhibition [4, 8] | growth inhibition ([4]; at 50.0 µM) | growth inhibition [5, 7] | growth inhibition [5, 8] | growth inhibition ([5]; at 50.0 µM) | growth inhibition [6, 7] | growth inhibition [6, 8] | growth inhibition ([6]; at 50.0 µM)
1 | CSc1ccc2c(c1)c(CCN)c(C)n2Cc1ccccc1Cl | 3% | 100% (active) | 99.5% (active) | 0% | 100% (active) | 99.5% (active) | 12% | 99% (active) | 99.3% (active) | -31% | 98% (active) | 98.5% (active) | -7% | 99% (active) | 99.5% (active) | 13% | 99% (active) | 99.4% (active)
2 | O=[N+]([O-])c1ccc([Se]CCBr)c([N+](=O)[O-])c1 | 5% | 36% | 38.4% | 1% | 23% | 41% | 5% | 95% (active) | 18.2% | 2% | 88% (active) | 15.8% | -2% | 90% (active) | 30.2% | 10% | 96% (active) | 19.8%
3 | CCOP(=O)(Oc1ccc([N+](=O)[O-])cc1)c1ccccc1C(C)C (stereo unspecified) | 11% | 49% | 90.8% (active) | 25% | 70% (active) | 90.8% (active) | -11% | 92% (active) | 95.6% (active) | 40% | 34% | 95.6% (active) | 12% | 49% | 96.8% (active) | -11% | 77% (active) | 96.7% (active)
4 | CCN(CCCl)c1ccc(/C=C/C2=[N+](C)c3ccccc3C2(C)C)c(C)c1 | -5% | 98% (active) | 62% | -1% | 99% (active) | 98.2% (active) | -8% | 98% (active) | 96.8% (active) | -4% | 97% (active) | 71.5% (active) | -6% | 99% (active) | 99.2% (active) | -1% | 98% (active) | 60.8%
5 | CCC[CH2][Sn]1([CH2]CCC)[O]CC(c2ccccn2)C[O]1 | 36% | 98% (active) | 87.2% (active) | 28% | 98% (active) | 90.7% (active) | 34% | 98% (active) | 88.2% (active) | 21% | 97% (active) | 89.5% (active) | 37% | 99% (active) | 89% (active) | 44% | 98% (active) | 87.4% (active)
6 | Nc1ccc(N=Nc2ccccc2)cc1 | 1% | 76% (active) | 69.7% | -4% | 37% | 17.6% | 1% | 92% (active) | 37.4% | 5% | 50% | 3.25% | 3% | 43% | 37.4% | 1% | 78% (active) | 82.5% (active)
7 | CCCCCCCCCCCCN=C(N)N | 80% (active) | 98% (active) | 99.1% (active) | 72% (active) | 99% (active) | 99.3% (active) | 87% (active) | 99% (active) | 99% (active) | 59% | 98% (active) | 98.5% (active) | 96% (active) | 99% (active) | 99.4% (active) | 71% (active) | 98% (active) | 98.4% (active)
8 | CC(C(=O)C1CCCCC1)[n+]1ccccc1 (stereo unspecified) | 1% | -2% | -1.2% | 1% | 1% | 1.3% | 0% | -2% | -2.3% | 9% | -2% | 48.5% | 3% | 1% | 11.2% | -4% | -6% | -5.85%
9 | CCCCCCCC[N+](CCCC)(CCCC)CCCC (tested in a mixture with another compound) | 99% (active) | 99% (active) | 99.5% (active) | 99% (active) | 100% (active) | 99.7% (active) | 100% (active) | 100% (active) | 99.5% (active) | 97% (active) | 99% (active) | 99.5% (active) | 100% (active) | 99% (active) | 99.7% (active) | 99% (active) | 99% (active) | 99.3% (active)
10 | c1cnc2c(c1)ccc1cccnc12 | 58% and 14% | 97% (active) and 99% (active) | 99.5% (active) and 99.2% (active) | 32% and 27% | 99% (active) | 99.2% (active) and 98.9% (active) | 50% and 13% | 98% (active) | 98.3% (active) and 99% (active) | 6% and -24% | 98% (active) and 90% (active) | 98% (active) and 96.2% (active) | 42% and 4% | 98% (active) and 99% (active) | 98.8% (active) and 99% (active) | 52% and 17% | 97% (active) and 98% (active) | 98.8% (active)
11 | C[CH2][Sn]([Cl])([CH2]C)[O][Sn]([CH2]C)([CH2]C)[O][Sn]([Cl])([CH2]C)[CH2]C | 16% | 79% (active) | 76% (active) | 19% | 84% (active) | 81% (active) | -17% | 89% (active) | 86.3% (active) | 15% | 90% (active) | 82.2% (active) | 12% | 89% (active) | 83.2% (active) | 11% | 77% (active) | 81.4% (active)
12 | CN1C(=O)CC[C@@]2(C)C1=CC[C@H]1[C@@H]3CC[C@H](O)[C@@]3(C)CC[C@@H]12 | 7% | 64% | -9.15% | 0% | 43% | 14.9% | 12% | 79% (active) | 55% | 13% | 40% | -3.4% | 3% | 63% | 62.1% | 6% | 52% | 15.1%
13 | CCCCC1CCCCCCc2[nH]c(/C=C3\N=C(c4ccc[nH]4)C=C3OC)cc21 (stereo unspecified) | 24% | 91% (active) | 82.3% (active) | 23% | 93% (active) | 86.5% (active) | 45% | 93% (active) | 84.8% (active) | 39% | 94% (active) | 81.2% (active) | 29% | 93% (active) | 81.9% (active) | 34% | 90% (active) | 80.5% (active)
14 | CCCCS.[Hg] | 99% (active) | 94% (active) | 98.9% (active) | 99% (active) | 96% (active) | 99% (active) | 99% (active) | 94% (active) | 99.1% (active) | 97% (active) | 93% (active) | 98.7% (active) | 99% (active) | 93% (active) | 98.8% (active) | 99% (active) | 94% (active) | 99.2% (active)
15 | BrCc1ccc2ncccc2c1 | 5% | 98% (active) | 98.5% (active) | 4% | 99% (active) | 98.9% (active) | 6% | 98% (active) | 99% (active) | 11% | 99% (active) | 98.5% (active) | 3% | 99% (active) | 99% (active) | 1% | 99% (active) | 98.5% (active)
16 | COC(=O)C(C)(C)[n+]1c(C)cc(C)cc1C | -13% | -6% | -5.45% | -5% | -35% | -3% | -17% | -14% | -3.1% | -10% | -8% | -7.1% | 1% | 8% | -6.5% | -1% | 5% | 5.9%
17 | COc1cc(/C=C/c2ccc(OC)c(OC)c2)cc(OC)c1 | -6% | 10% | 26.1% | -2% | 26% | 15.1% | -3% | 68% | 79% (active) | -4% | 16% | 47.6% | 1% | 69% | 66.9% | -3% | 12% | 59.5%
